PubChem BioAssay AID588579 (National Center for Advancing Translational Sciences (NCATS), 2011)
Several values for one entry are separate records, joined by “and”; a condition that tells them apart may be missing. Equal values may be shown once. Out of some 400,000 compounds screened, about 2,200 (0.55%) were called active. Not shown: some 1% with an inconclusive outcome. Calls follow the shape of the dose curve; as a rule, active = well fitted inhibition curve with a large enough effect; inconclusive = small, poorly fitted or top-dose-only effect, or another doubt; inactive = no such curve, though single readings can be large or run the other way. The full list was thinned out, with actives kept by preference.

Target: DNA polymerase kappa (Homo sapiens) (UniProt Q9UBT6)
Experiment: qHTS for Inhibitors of Polymerase Kappa
Conditions: purified Pol kappa, fluorescent DNA synthesis assay, 10 min; series mostly up to 107 µM; activity, negative = inhibition: at the top concentration
In short: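 Pol kappa 10 nM + cpd, 15 min RT; start w/ substrate 50 nM final; fluorescence kinetic read, 0 and 10 min. Neg ctrl: buffer, no enzyme.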
% is scaled to controls: 0 for no effect and ±100 for the full control effect; potency is read from the fitted curve at half-maximal effect.

Chain of DNA polymerase kappa (Homo sapiens) (Q9UBT6 whole entry, looked up): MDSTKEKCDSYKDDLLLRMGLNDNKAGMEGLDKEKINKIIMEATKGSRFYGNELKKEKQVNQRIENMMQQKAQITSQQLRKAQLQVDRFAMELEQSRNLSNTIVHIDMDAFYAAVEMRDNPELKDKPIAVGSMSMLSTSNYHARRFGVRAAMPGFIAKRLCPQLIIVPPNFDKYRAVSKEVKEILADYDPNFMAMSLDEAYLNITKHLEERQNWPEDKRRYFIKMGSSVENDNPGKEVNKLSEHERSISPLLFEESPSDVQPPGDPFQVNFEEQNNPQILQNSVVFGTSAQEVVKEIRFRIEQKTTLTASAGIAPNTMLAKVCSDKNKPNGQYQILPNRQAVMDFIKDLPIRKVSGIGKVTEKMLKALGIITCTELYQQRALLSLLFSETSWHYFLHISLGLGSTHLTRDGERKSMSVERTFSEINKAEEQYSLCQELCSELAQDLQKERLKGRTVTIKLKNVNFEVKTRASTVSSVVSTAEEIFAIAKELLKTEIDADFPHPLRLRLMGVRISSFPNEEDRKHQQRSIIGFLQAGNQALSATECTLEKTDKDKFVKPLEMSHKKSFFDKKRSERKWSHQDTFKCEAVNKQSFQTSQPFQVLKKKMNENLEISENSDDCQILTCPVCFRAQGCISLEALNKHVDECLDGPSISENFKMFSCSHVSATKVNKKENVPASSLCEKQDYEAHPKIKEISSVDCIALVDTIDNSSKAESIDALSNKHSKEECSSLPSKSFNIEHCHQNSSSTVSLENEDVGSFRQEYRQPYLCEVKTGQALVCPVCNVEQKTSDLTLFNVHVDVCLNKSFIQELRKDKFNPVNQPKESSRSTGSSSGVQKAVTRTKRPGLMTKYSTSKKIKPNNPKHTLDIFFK

Compound | activity, negative = inhibition | Potency
CC(=O)c1ccc(S(=O)(=O)N2CCN(C(=O)/C=C/c3ccc4ccccc4n3)CC2)cc1 |  | 79.4 µM (active)
Cn1c(=O)c2ccccc2n(CC(=O)Nc2ccc3c(c2)OCCO3)c1=O |  | inactive
COc1ccc(OC)c([C@H](O)CNC(=O)CN)c1 | -13.4% [at 19.4 µM] (inactive) | 
Nc1nc2c(nc(Cl)n2C2OC(CO)C(O)C2O)c(=O)[nH]1 (stereo not drawn) | -1.67% [at 60.1 µM] (inactive) | 
Cc1ccc(N=C2NC(=O)/C(=C/C=C/c3ccco3)S2)cc1C |  | 28.2 µM (active)
COc1cc2nc(N3CCCN(C)CC3)nc(NC3CC3)c2cc1OC | 9.12% (inactive) | 
COc1ccc(Oc2ncc3nc(C)c(=O)n(-c4ccccc4)c3n2)cc1 | -6.07% [at 60.1 µM] (inactive) | 
CN(C)c1ccc(/C=C/C=C/c2ccnc3ccccc23)cc1 | -18.6% (inactive) | 
COc1ccc(C[C@H](N)C(=O)N[C@@H]2[C@H](O)[C@H](n3cnc4c(N(C)C)ncnc43)O[C@@H]2CO)cc1 | -1.14% [at 12 µM] (inactive) | 
CCOC(=O)Cn1c(=O)sc2cccc(Cl)c21 | -6.5% [at 12 µM] (inactive) | 
CSc1n[nH]c(-c2ccco2)n1 | -8.42% (inactive) | 
CCCC[C@H]1C(=O)N(c2ccccc2)N(c2ccc(O)cc2)C1=O | -4.08% [at 19.4 µM] (inactive) | 
C=CC(=O)c1ccc2ccccc2c1 | 7.32% [at 19.4 µM] (inactive) | 
COCCNC(=O)Nc1ccc2nc(-c3ccco3)c(-c3ccco3)nc2c1 |  | 3.16 µM (active)
O=C(/C=C/c1cccc(F)c1)NC1CC1 | 10.9% [at 19.4 µM] (inactive) | 
COC(=O)N1CCC[C@@]2(CCN(C(=O)NC(C)C)C2)C1 | 1.95% [at 60.1 µM] (inactive) | 
Cc1cc(C)c2nc(-c3ccco3)cc(C(=O)O)c2c1 |  | 22.4 µM (active)
CCCN1C(=O)C(NS(=O)(=O)c2ccc(N)cc2)(C(F)(F)F)C(C(=O)OC)=C1C (stereo not drawn) | -9.7% (inactive) | 
COC(=O)[C@@H]1CC2=CC(=O)CC[C@]2(C)[C@@]23O[C@@H]2C[C@@]2(C)[C@@H](CC[C@@]24CCC(=O)O4)[C@H]13 | -3.54% [at 60.1 µM] (inactive) | 
Cc1csc(NCC(=O)c2c[nH]c3ccccc23)n1 | -40.6% (inactive) | 
CCN(C(=O)COC(=O)CCC(=O)c1cccs1)C1CCCCC1 | -3.1% (inactive) | 
O=C(O)C1=C/C(=C/C=[N+]2c3cc(O)c(O[C@H]4OC(CO)[C@@H](O)[C@@H](O)[C@@H]4O)cc3C[C@@H]2C(=O)[O-])C[C@H](C(=O)O)N1 (stereo partly drawn) | -14.2% (inactive) | 
O=C(O)c1cccc(N=NN2CCCCCC2)c1 | -8.29% (inactive) | 
COc1ccc(C2=Nn3c(nnc3-c3ccccc3OC)SC2)cc1OC1CCCC1 |  | 39.8 µM (active)
CNc1ncnc2ccc(-c3cccc(NS(C)(=O)=O)c3)cc12 | -3.17% [at 60.1 µM] (inactive) | 

Compound | activity, negative = inhibition | Potency
CC(=O)c1sc2nc(SCC(=O)N3CCCCC3)[nH]c(=O)c2c1C |  | 79.4 µM (active)
CN(C)c1ccc(/C=C/c2sc3ccccc3[n+]2CCCCBr)cc1 | -23.3% (inactive) | 
CC(=O)NC(=O)c1ccccc1O | -8.55% [at 19.4 µM] (inactive) | 
CC(C)[C@H](CO)Nc1nc(Nc2cc(N)cc(Cl)c2)c2ncn(C(C)C)c2n1 | -6.51% [at 19.4 µM] (inactive) | 
COc1ccccc1-c1cc(NCc2cccs2)ncn1 | 4.13% [at 60.1 µM] (inactive) | 
CCC(C)N(c1ccc(/C=C/c2ccnc3ccccc23)cc1)C(C)CC (stereo not drawn) | -5.7% (inactive) | 
CC1CCN(C(=O)COC(=O)CCC(=O)c2cccs2)CC1 | -7.82% (inactive) | 
CCCCC/C=C\C/C=C\CCCCCCCCCC(=O)O | 1.81% [at 19.4 µM] (inactive) | 
CCCCC/C=C\CC1OC1CCCCCCCC(=O)O (stereo not drawn) | -0.735% [at 19.4 µM] (inactive) | 
O=[N+]([O-])c1cc(-c2nc(-c3ccccc3)no2)ccc1NCc1ccco1 | -5.16% (inactive) | 
Cc1ccc(Nc2nnc(-c3ccc(C)c(S(=O)(=O)N4CCCCC4)c3)c3ccccc23)cc1 | 2.95% (inactive) | 
COc1ccc(Br)cc1/C=N/Nc1ccc(S(=O)(=O)Nc2ccccc2C(=O)O)cc1[N+](=O)[O-] |  | 39.8 µM (active)
FC(F)(F)c1ccccc1-c1cc(NCc2ccccc2)ncn1 | -1.26% [at 60.1 µM] (inactive) | 
C=C1C([C@@]2(C)C(OC(C)=O)CC(=O)O[C@@](C)(COC(C)=O)C2CC(=O)OC)C(OC=O)C(OC(=O)C(O)C(C)CC)[C@]2(C)C(c3ccoc3)CC(=O)C12O (stereo partly drawn) | -17.9% [at 60.1 µM] (inactive) | 
COC(=O)c1ccccc1NS(=O)(=O)c1ccc2c(c1)CCCN2C(C)=O | 3.72% (inactive) | 
CC(C)(O)c1ccccc1CC[C@H](SCC1(CC(=O)O)CC1)c1cccc(/C=C/c2ccc3ccc(Cl)cc3n2)c1 | -3.16% [at 19.4 µM] (inactive) | 
CN(C)c1ccc(C=Nc2ccc(/C=C/c3ccnc4ccccc34)cc2)cc1 | -10.6% (inactive) | 
O=C(C[n+]1ccncc1)c1ccc2c(c1)CCCC2 | 6.4% (inactive) | 
COc1cc(/C=C/C(=O)OCC(=O)Nc2cccc(Oc3ccccc3)c2)ccc1O | -8.89% (inactive) | 
COc1ccc(C(=O)N2CCC3(CC2)CCN(c2ccccn2)CC3)cc1 | 14.4% [at 60.1 µM] (inactive) | 
CN(Cc1ccccc1)c1ccc(/C=C/c2ccnc3ccccc23)cc1 | -15.7% (inactive) | 
CCNc1ncc2nc(CCc3ccccc3)c(=O)n(-c3ccc(OC)cc3)c2n1 | -19% [at 60.1 µM] (inactive) | 
CCC(C)Cn1c(O)cc2nn(-c3nc4ccccc4s3)c(=O)c-2c1C (stereo not drawn) |  | 25.1 µM (active)
O=C1OC(C(O)CO)C(O)=C1O (stereo not drawn) | 1.05% [at 60.1 µM] (inactive) | 
C[C@]12CC[C@@H]3C(=CCc4cc(O)ccc43)[C@@H]1CCC2=O | -6.88% [at 12 µM] (inactive) | 

Compound | activity, negative = inhibition | Potency
Cc1ccccc1NC(=O)Cn1c(=O)n(CCc2ccccc2)c(=O)c2ccccc21 | 2.94% (inactive) | 
Cc1ccccc1-c1ccc(C(=O)O)s1 | -9.91% (inactive) | 
Nc1nc(N)c(N=O)c(N)n1 | -14.6% (inactive) | 
COc1ccc(C2(C#N)CCC(C(=O)O)CC2)cc1OC1CCCC1 (stereo not drawn) | 1.33% [at 19.4 µM] (inactive) | 
O=c1c(-c2ccc(F)c(F)c2)nc2cncnc2n1-c1ccccc1 | 6.33% [at 60.1 µM] (inactive) | 
Cc1c(CC(=O)N2CCN(C(=O)C3COc4ccccc4O3)CC2)c(=O)oc2c(O)c(O)ccc12 (stereo not drawn) |  | 7.08 µM (active)
N#Cc1ccc[n+](CC(=O)c2ccc(F)cc2)c1 | 1.76% (inactive) | 
COc1ccc(-n2c(SCC(=O)NCc3ccco3)nnc2-c2c[nH]c3ccccc23)cc1 | -8.14% (inactive) | 
C1=C(N2CCOCC2)/C(=C/c2nc3ccccc3[nH]2)CC1 |  | 79.4 µM (active)
C=C1C=C(C)n2ncc(C(=O)Nc3ccccc3O)c2N1 | -24.3% (inactive) | 
CN(C(=O)COC(=O)c1cc(-c2ccco2)nc2ccccc12)C1CCS(=O)(=O)C1 (stereo not drawn) |  | 20 µM (active)
CC(=O)Oc1c2c(c3c(c1CC=C(C)C)O[C@@]14C(=CC5CC1C(C)(C)OC4(C/C=C(\C)C(=O)O)C5=O)C3=O)OC(C)(CCC=C(C)C)C=C2 (stereo partly drawn) |  | 31.6 µM (active)
O=C(Nc1cccc(F)c1)N1CCC2(CC1)CCN(S(=O)(=O)c1ccccc1)CC2 | -9.65% [at 60.1 µM] (inactive) | 
Cc1ccccc1NC(=O)CN1C(=O)C(C)(C)c2ccccc21 | -11.7% [at 60.1 µM] (inactive) | 
CC(=O)OC1CCC2(O)CC1(C)CCC1C2CC1(C)C (stereo not drawn) | -9.88% [at 60.1 µM] (inactive) | 
CCn1ccnc1C[C@@H]1COc2ccccc2O1 | -7.82% [at 19.4 µM] (inactive) | 
Cc1nc(SCC(=O)N2CCN(c3ccccc3)CC2)[nH]c(=O)c1C | 17.8% (inactive) | 
CC1(C)N=C(SCc2ccccc2Cl)c2ccccc2N1 | -2.08% (inactive) | 
O=c1c(-c2ccc3c(c2)OCCO3)c(C(F)(F)F)oc2cc(O)cc(O)c12 | -13.6% (inactive) | 
C=CC1=C(C(=O)O)N2C(=O)[C@@H](NC(=O)/C(=N\OCC(=O)O)c3csc(N)n3)[C@H]2SC1 |  | 50.1 µM (active)
NC[C@@H]1O[C@H](O[C@@H]2[C@H](O[C@@H]3O[C@H](CO)[C@@H](COC[C@H]4O[C@@H](CN)[C@@H](O)[C@@H](O)[C@@H]4N)[C@@H]3O)[C@@H](O)[C@@H](N)C[C@H]2N)[C@@H](N)[C@H](O)[C@@H]1O | -0.462% [at 12 µM] (inactive) | 
CN=C1S/C(=C\c2c(OC)cc(OC)cc2OC)C(=O)N1C | 3.05% (inactive) | 
CCNc1ncc2ncc(=O)n(Cc3cccc(OC)c3)c2n1 | 2.21% [at 60.1 µM] (inactive) | 
CC(C)(C)C1CCC(NC(=O)c2cnn3c2NC(=C2CC2)C=C3C(F)F)CC1 (stereo not drawn) | -4.04% (inactive) | 
O=C(CSC(=S)N1CCCCC1)c1c(F)cccc1F | 7.44% (inactive) | 

Compound | activity, negative = inhibition | Potency
Cc1ccc(-c2nnc(Nc3ccc(C(=O)N(C)C)cc3)c3ccccc23)cc1S(N)(=O)=O | -16% (inactive) | 
CCCCOc1ccc(C(=O)NO)cc1 | 2.38% (inactive) | 
CN(C)[C@@H]1C(=O)C(C(N)=O)=C(O)[C@@]2(O)C(=O)C3=C(O)c4c(O)ccc(Cl)c4[C@@H](O)[C@H]3C[C@@H]12 |  | 89.1 µM (active)
COc1ccc(-c2c(C)c3ccc(O)c(CN4CCN(C)CC4)c3oc2=O)cc1OC | -6.99% [at 60.1 µM] (inactive) | 
O=C1C(c2[nH]c3ccccc3c2O)=Nc2ccccc21 | -10.8% [at 19.4 µM] (inactive) | 
COc1cccc2c1C(=O)c1c(O)c3c(c(O)c1C2=O)CC(O)(C(C)=NNC(=O)c1ccc(Cl)c(Cl)c1)CC3OC1CC(N)C(O)C(C)O1 (stereo not drawn) |  | 17.8 µM (active)
Cc1nc2cnc(N3CCN(C)CC3)nc2n(C[C@H]2CCCO2)c1=O | 1.75% [at 60.1 µM] (inactive) | 
COC1[C@H](OC(N)=O)C(O)[C@H](Oc2ccc3c(O)c(NC(=O)c4ccc(O)c(CC=C(C)C)c4)c(=O)oc3c2C)OC1(C)C (stereo partly drawn) | -8.72% [at 60.1 µM] (inactive) | 
CC(C)=CCC[C@]1(C)[C@@H](CC=C(C)C)C[C@@]2(CC=C(C)C)C(=O)[C@]1(C(=O)C(C)C)C(=O)C(CC=C(C)C)=C2O | -7.28% [at 19.4 µM] (inactive) | 
COC1=C/C(=C/c2c(N)n3nc(CC(=O)N4CCOCC4)sc3nc2=O)C=CC1=O |  | 79.4 µM (active)
COc1ccc2[nH]c3c(C)c4cc[n+](C)cc4c(C)c3c2c1 |  | 2.38 µM (active) and 11.2 µM (active)
O=C(Nc1cccc(C(F)(F)F)c1)c1cc(Br)cc(Br)c1O | -0.617% [at 19.4 µM] (inactive) | 
COc1ccc2c3c1OC1CC(O)C=C[C@@]31CCN(C)C2 (stereo partly drawn) | -10.1% [at 60.1 µM] (inactive) | 
CC[C@]1([C@H]2O[C@@H]([C@@H]3O[C@](O)(CO)[C@@H](C)C[C@H]3C)C[C@H]2C)CC[C@@H]([C@]2(C)CC[C@@]3(C[C@@H](O)[C@@H](C)[C@@H]([C@H](C)[C@H](OC)[C@H](C)C(=O)O)O3)O2)O1 | -5.79% [at 19.4 µM] (inactive) | 
COc1c(O)c2c(=O)cc(OC)c3c4c(OC)cc(=O)c5c(O)c(OC)c6c(c(c1C[C@@](C)(O)[C@H]6C(C)=O)c23)c54 | -7.61% [at 60.1 µM] (inactive) | 
O=C(O)c1ccc(NS(=O)(=O)c2ccc3c(c2)C(=O)c2cc(S(=O)(=O)Nc4ccc(C(=O)O)cc4)ccc2-3)cc1 |  | 79.4 µM (active)
COc1cc2nc(Cl)nc(NC3CC3)c2cc1OC | -19.7% (inactive) | 
CSc1nnc(SCc2nc3sc(C(=O)O)c(C)c3c(=O)[nH]2)s1 |  | 25.1 µM (active)
Cc1cn([C@H]2CC(F)[C@@H](CO)O2)c(=O)[nH]c1=O (stereo partly drawn) | -4.8% [at 19.4 µM] (inactive) | 
O=[N+]([O-])c1cccc(/C([O-])=C(/C(=S)Nc2ccccc2F)[n+]2ccccc2)c1 | 0.0734% (inactive) | 
OCC(O)C(O)C(O)C(O)C=Nc1ccc(/C=C/c2ccnc3ccccc23)cc1 (stereo not drawn) | -1.15% (inactive) | 
Cc1ccc(-c2nn(-c3ccccc3)cc2/C=C2\SC(=S)N(CCCCCC(=O)O)C2=O)o1 |  | 79.4 µM (active)
CCc1ccc2oc(-c3ccc(C)c(NC(=O)/C=C/c4ccco4)c3)nc2c1 | -12.2% (inactive) | 
